Source: PubChem BioAssay
Compounds with a hit are over-represented: about 2.4% of the library has one in this group of screens.
POLI inh – inhibitors of human DNA polymerase iota | Q9UNA4 | Potency, µM (doses to about 115 µM), hits mostly inhibitors | 390,000 compounds, 1% hits | AID 588590 | Pol iota fluorescent replication assay, 10 min
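Pol iota at 10 nM preincubated 15 min with compounds at room temperature; reaction started with fluorescent substrate, 50 nM final. Fluorescence read kinetically at 0 and 10 min; buffer-only wells as negative control.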
Pol eta inh – blocks human DNA polymerase eta activity | AID 588591 | recombinant Pol eta, fluorescent DNA replication assay | Potency, µM (doses to about 114 µM), actives largely listed as inhibitors | Q9Y253 | 390,000 compounds, 1.2% hits
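Pol eta at 10 nM preincubated with compounds 15 min at room temperature; reaction started with fluorescent substrate (50 nM final) and read kinetically at 0 and 10 min.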
POLB inh – DNA polymerase beta (human) inhibition; P06746; Pol beta primer extension/strand displacement, fluorescence kinetic; Potency, µM (top dose mostly 114 µM), most hits filed as inhibitors; 340,000 compounds, 1.3% hits
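Human Pol beta at 10 nM; strand-displacement substrate 50 nM final. Compound exposure 15 min at room temperature before start, reaction 10 min at room temperature.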
Pol kappa inh – inhibitors of human DNA polymerase kappa. Potency, µM (highest dose often 107 µM), actives largely listed as inhibitors. 400,000 compounds, 0.53% hits. purified Pol kappa, fluorescent DNA synthesis assay, 10 min
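Inhibition of 10 nM Pol kappa is measured by a fluorescent read-out at 0 and 10 min following addition of 50 nM substrate (final), with a 15-min room-temperature compound preincubation.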
WRN helicase inh – blocks human WRN helicase | Q14191 | WRN helicase unwinding, fluorescent forked duplex, kinetic | Potency, µM (top dose mostly 114 µM), most hits filed as inhibitors | 360,000 compounds, 0.46% hits | AID 651768; further: nearly all actives have a fitted effect of over 55% in size
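Enzyme (20 nM final) and test compound sit together 15 min at room temperature before substrate addition. Substrate is a single-forked duplex oligonucleotide (100 nM) labelled with fluorophore and quencher, with 2 mM ATP; helicase unwinding raises red fluorescence, read kinetically.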
FEN1 inh – inhibitors of human flap endonuclease 1. P39748. Recombinant FEN1 flap cleavage, fluorescence, 15 min. Potency, µM (doses to about 114 µM), actives largely listed as inhibitors. 390,000 compounds, 0.35% hits. AID 588795; further: nearly all actives have a fitted effect of over 65% in size
Target sequence (P39748 whole entry, looked up): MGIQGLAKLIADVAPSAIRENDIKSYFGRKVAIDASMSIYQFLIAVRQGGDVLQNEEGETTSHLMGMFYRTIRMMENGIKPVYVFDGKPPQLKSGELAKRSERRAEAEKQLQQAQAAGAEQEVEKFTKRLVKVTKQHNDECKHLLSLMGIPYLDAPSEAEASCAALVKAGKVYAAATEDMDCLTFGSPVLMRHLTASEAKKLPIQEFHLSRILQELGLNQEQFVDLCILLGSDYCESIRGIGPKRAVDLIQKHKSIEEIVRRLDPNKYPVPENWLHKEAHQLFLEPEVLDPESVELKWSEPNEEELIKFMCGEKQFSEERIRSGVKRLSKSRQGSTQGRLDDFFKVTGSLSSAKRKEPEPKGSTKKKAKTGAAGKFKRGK
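Quantitative HTS format: each compound was titrated, incubated with 10 nM nuclease for 15 min at room temperature, then challenged with flap substrate at 50 nM final. Signal change over 15 min gave concentration–effect curves.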
Large screens that a line does not name were inactive; ! = a repeat was not active. The call rests on the fitted dose curve; in most records, active means well fitted curve in the direction sought with a large enough effect; inconclusive means small, poorly fitted or top-dose-only effect, or another doubt; inactive means no such curve, though single readings can be large; an effect the other way counts as inactive or inconclusive.

Cc1ccc(N2NC(=O)/C(=C\c3cc4c(cc3[N+](=O)[O-])OCO4)C2=O)cc1C	POLI inh inconclusive, Pol eta inh inconclusive, POLB inh 20µM, WRN helicase inh inconclusive
COc1cc2nc(N3CCCN(C)CC3)nc(NC3CCN(Cc4ccccc4)CC3)c2cc1OC	Pol kappa inh inconclusive, FEN1 inh 18µM (no result: Pol eta inh, POLB inh, WRN helicase inh)
Cc1ccc(/C=C/C(=O)O)cc1S(=O)(=O)Nc1ccc(C(=O)O)cc1	Pol eta inh inconclusive
Cc1cc(Br)ccc1NC(=O)COC(=O)c1ccccc1OCC(N)=O	none (no result: Pol eta inh, POLB inh, WRN helicase inh)
O=C1NN(c2ccccc2)C(=O)/C1=C\c1cccc(OC(=O)c2cccs2)c1	POLI inh inconclusive, Pol eta inh 28.2µM, POLB inh 28.2µM, WRN helicase inh inconclusive
CCCCC(CC)Cn1c(Oc2ccccc2)nc2c1c(=O)n(C)c(=O)n2C (configuration not stated)	none (no result: WRN helicase inh)
O=c1cc(-c2ccncc2)oc2c1ccc1ccccc12	POLB inh inconclusive, FEN1 inh inconclusive
CNc1ccccc1C(=O)N1CCc2c([nH]c3ccccc23)C1=O	none (no result: POLI inh, Pol eta inh, POLB inh, WRN helicase inh, FEN1 inh)
COc1ccc2c(c1)c1c(c(=O)n(-c3ccccc3C)c(=O)n1CC(N)=O)n2C	none (no result: WRN helicase inh)
CCn1c(SCC(=O)Nc2sc3c(c2C(N)=O)CCC(C)C3)nnc1-c1ccco1 (configuration not stated)	POLI inh 22.4µM, Pol eta inh inconclusive, POLB inh 56.2µM, Pol kappa inh inconclusive, WRN helicase inh inconclusive, FEN1 inh inconclusive
CCc1nnc(NC(=O)c2cc(C)nc3ccccc23)s1	none
CCOC(=O)COc1nc(-c2ccco2)cc(-c2ccco2)c1C#N	POLI inh 50.1µM, POLB inh inconclusive, Pol kappa inh inconclusive
O=C1NC(=S)/C(=C\c2ccc(-c3ccccc3Cl)o2)S1	POLI inh inconclusive, Pol eta inh 16µM, POLB inh 40µM, Pol kappa inh inconclusive, WRN helicase inh 50µM, FEN1 inh inconclusive
CC1=NN(c2cccc(Cl)c2)C(=O)C1	POLI inh 3.5µM
N#Cc1cccc2c1-c1ccccc1/C2=N/NC(N)=S	POLI inh 20µM, Pol eta inh inconclusive
O=C(CN1CCCCC1)Nc1nnc(-c2ccc([N+](=O)[O-])cc2)s1	Pol eta inh 17.8µM
Cc1ccc2oc(-c3ccc(C)c(NC(=O)/C=C/c4ccco4)c3)nc2c1	POLI inh inconclusive, Pol eta inh inconclusive (no result: WRN helicase inh)
COc1ccc2oc(-c3ccco3)cc(=O)c2c1	POLB inh 50µM
CCC(=O)NC(=S)Nc1ccc(-c2nc3ccccc3s2)cc1	none
COc1cc(C(=O)N/N=C/c2ccc3c(c2)c2ccccc2n3C)ccc1O	POLI inh 17.8µM, Pol eta inh 15.8µM, POLB inh 25.1µM, Pol kappa inh inconclusive
CC[C@H](C)[C@H](NC(=O)[C@H](Cc1ccc(O)cc1)NC(=O)[C@H](Cc1cnc[nH]1)NC(=O)[C@H](CCCNC(=N)N)NC(=O)[C@H](CC(C)C)NC(=O)[C@H](C)NC(=O)[C@H](CO)NC(=O)[C@H](Cc1ccc(O)cc1)NC(=O)[C@H](Cc1ccc(O)cc1)NC(=O)[C@H](CCCNC(=N)N)NC(=O)[C@H](C)NC(=O)[C@H](CCSC)NC(=O)[C@H](CC(=O)O)NC(=O)[C@H](CCC(=O)O)NC(=O)[C@H](C)NC(=O)[C@@H]1CCCN1)C(=O)N[C@@H](CC(N)=O)C(=O)N[C@@H](CC(C)C)C(=O)N[C@H](C(=O)N[C@H](C(=O)N[C@@H](CCCNC(=N)N)C(=O)N[C@@H](CCC(N)=O)C(=O)N[C@@H](CCCNC(=N)N)C(=O)N[C@@H](Cc1ccc(O)cc1)C(N)=O)[C@@H](C)O)[C@@H](C)CC	none (no result: POLI inh, Pol eta inh, POLB inh, WRN helicase inh, FEN1 inh)
COc1ccc(CC(=O)n2[nH]c(=O)ccc2=O)cc1OC	WRN helicase inh 22.4µM
Cc1ccc2[nH]c(=O)c(CN(CCCO)Cc3nnnn3Cc3ccco3)cc2c1	POLI inh 79µM, Pol kappa inh inconclusive (no result: Pol eta inh, POLB inh, WRN helicase inh)
COCCOC(=O)c1c(-c2ccccc2)c(-c2ccccc2)nn(C)c1=O	none (no result: WRN helicase inh)
O=C(Cc1cc(=O)[nH][nH]1)N/N=C/C(Cl)=C/c1ccccc1	POLI inh 3.16µM!, Pol eta inh inconclusive, POLB inh 50.1µM
O=C(COc1ccc(Cl)cc1)Nc1nnc(S(=O)(=O)N2CCc3ccccc32)s1	Pol eta inh inconclusive (no result: WRN helicase inh)
CCc1ccc2nc(N(Cc3cccnc3)C(=O)Cc3ccccc3)sc2c1	none (no result: WRN helicase inh)
CC(CSC(=O)c1ccccc1)C(=O)N1C[C@@H](Sc2ccccc2)C[C@H]1C(=O)O (some centres not stated)	none (no result: POLI inh, Pol eta inh, POLB inh, WRN helicase inh, FEN1 inh)
O=S(=O)(c1cccc(C(F)(F)F)c1)N1CCN(c2nc(-c3cccs3)nc3cc(Cl)ccc23)CC1	none (no result: Pol eta inh, POLB inh, WRN helicase inh)
Cc1nn(CCCC(=O)NCCc2ccc(Cl)cc2)c(=O)c2c1sc1ccccc12	POLB inh inconclusive, Pol kappa inh inconclusive, FEN1 inh 44.7µM (no result: WRN helicase inh)
CCCCCCCCCCCCCCCCOCCOCCOCCOCCOCCOCCOCCOCCOCCOCCOCCOCCOCCOCCOCCOCCOCCOCCOCCOCCO	none (no result: POLI inh, Pol eta inh, POLB inh, WRN helicase inh, FEN1 inh)
O=C(Nc1nc2c(F)cccc2s1)c1ccco1	none
CCSS(=O)(=O)c1cccc2cccnc12	WRN helicase inh 31.6µM
O=c1cc(CSc2n[nH]c(-c3ccncc3)n2)nc2sccn12	POLI inh 50µM, Pol eta inh inconclusive, POLB inh 10µM, Pol kappa inh inconclusive
CC1(C)C(/C=C/C=C/C=C/C=C2\N(CCCCS(=O)(=O)O)c3ccc4ccccc4c3C2(C)C)=[N+](CCCCS(=O)(=O)[O-])c2ccc3ccccc3c21	POLI inh 12.6µM, Pol eta inh 7.08µM, Pol kappa inh 22.4µM, WRN helicase inh 44.7µM, FEN1 inh 20µM (no result: POLB inh)
CC1=C(C(=O)OCC(Cl)(Cl)Cl)N2C(=O)C(NC(=O)Cc3ccccc3)C2SC1 (configuration not stated)	none
CCCC(=O)OCCNc1cc(SCc2ccco2)c2nonc2c1[N+](=O)[O-]	POLI inh 2.5µM, Pol eta inh 11µM, POLB inh 11µM, Pol kappa inh 35µM, WRN helicase inh 35µM
C#C[C@]1(O)CCC2C3CCC4=Cc5oncc5C[C@@]4(C)C3CC[C@@]21C (some centres not stated)	none (no result: POLI inh, Pol eta inh, POLB inh, WRN helicase inh, FEN1 inh)
O=c1[nH]c2cc3c(cc2cc1CN(Cc1ccccc1)Cc1nnnn1Cc1ccco1)OCCO3	POLI inh 18µM, Pol eta inh inconclusive, POLB inh 32µM, Pol kappa inh inconclusive, WRN helicase inh inconclusive
C/C(=N\NC(=O)c1cc2ccccc2cc1O)c1cc2ccccc2o1	POLI inh 22µM, Pol eta inh 56µM, POLB inh 7.1µM, Pol kappa inh 79µM, WRN helicase inh inconclusive
CCCCN1CCCC1C(=O)Nc1c(C)cc(C)cc1C (configuration not stated)	none (no result: POLI inh, Pol eta inh, POLB inh, WRN helicase inh, FEN1 inh)
CN(C)c1ccc(-c2c(-c3ccc4c(c3)OCO4)noc2-c2ccsc2)cn1	POLI inh inconclusive
